Several values for one entry are separate records, joined by “and”; a condition that tells them apart may be missing. Equal entries are not always repeated. Inconclusive results are not listed. Entries that show only a call come without a potency. The source holds several records for some structures; these can differ, active in one and inactive in another. Activity calls are given as the source filed them. Calls follow the shape of the dose curve; as a rule, active = well fitted curve in the direction sought with a large enough effect in the repeat runs; inconclusive = weak or mixed curves; inactive = no such curve, though single readings can be large; an effect the other way counts as inactive or inconclusive.
Experiments:
[1] = A CellTox Green Cytotoxicity Assay to monitor cytotoxicity in HEK293 cells - 40 hour (AID 1224871); also: nearly all actives have a fitted effect of over 45% in size; also: potency is read from the fitted curve at half-maximal effect
Outline: (§1)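 Homogeneous no-lysis format: HEK293 cell suspension mixed with CellTox Green reagent, seeded, incubated 5 h at 37 C/5% CO2, then dosed by pintool with compound in DMSO.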

[2] = qHTS RealTime-Glo MT Cell Viability Assay in HEK293 cells - 16 hour (AID 1224872); also: nearly all actives have a fitted effect of over 50% in size; also: potency is read from the fitted curve at half-maximal effect; as to activity change, negative = cytotoxicity: top concentration of the series differs between compounds
Outline: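 Luminescence generated by NanoLuc from substrate produced by living HEK293 cells served as the viability signal. Each value reflects the reading at its stated time point during continuous 40 h compound exposure at 37 C.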

[3] = qHTS RealTime-Glo MT Cell Viability Assay in HepG2 cells - 8 hour (AID 1224873); also: nearly all actives have a fitted effect of over 55% in size; also: potency is read from the fitted curve at half-maximal effect
Outline: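 HepG2 cells mixed with RealTime-Glo MT reagents (NanoLuc plus cell-permeant prosubstrate) were seeded at 600 cells/well, incubated 5 h at 37 C/5% CO2, then pinned with compounds in DMSO; nonlytic luminescence tracked viability during 40 h treatment.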

[4] = qHTS RealTime-Glo MT Cell Viability Assay in HEK293 cells - 40 hour (AID 1224874); details: RealTime-Glo luminescence; max response: stronger effect = lower value; also: nearly all actives have a fitted effect of over 50% in size; also: potency is read from the fitted curve at half-maximal effect
Outline: (§2)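 Measured as luminescence from the same continuously cultured HEK293 wells at successive time points (0, 8, 16, 24, 32, 40 h) after compound addition. Reagent present from seeding; dosing at 5 h; incubation 37 C.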

[5] = A CellTox Green Cytotoxicity Assay to monitor cytotoxicity in HEK293 cells - 24 hour (AID 1224875); also: nearly all actives have a fitted effect of over 45% in size; also: potency is read from the fitted curve at half-maximal effect; as to activity change: series mostly up to about 77 µM
Outline: as §1

[6] = A CellTox Green Cytotoxicity Assay to monitor cytotoxicity in HepG2 cells - 16 hour (AID 1224876); also: nearly all actives have a fitted effect of over 45% in size; also: potency is read from the fitted curve at half-maximal effect
Outline: (§3)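 Fluorescent DNA-binding dye, 600 HepG2 cells/well, 5 h preincubation then compound in DMSO; same plates read at 0–40 h, 37 C.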

[7] = qHTS RealTime-Glo MT Cell Viability Assay in HepG2 cells - 32 hour (AID 1224877); also: nearly all actives have a fitted effect of over 55% in size; also: potency is read from the fitted curve at half-maximal effect
Outline: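 Tox21 10K library screened in qHTS format on HepG2 cells carrying RealTime-Glo reagents. Compounds were added after a 5 h preincubation, and the luminescent signal from continuous culture was measured repeatedly during 40 h treatment.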

[8] = A CellTox Green Cytotoxicity Assay to monitor cytotoxicity in HepG2 cells - 24 hour (AID 1224878); also: nearly all actives have a fitted effect of over 45% in size; also: potency is read from the fitted curve at half-maximal effect
Outline: as §3

[9] = A CellTox Green Cytotoxicity Assay to monitor cytotoxicity in HepG2 cells - 40 hour (AID 1224879); also: nearly all actives have a fitted effect of over 40% in size; also: potency is read from the fitted curve at half-maximal effect
Outline: as §3

[10] = qHTS RealTime-Glo MT Cell Viability Assay in HEK293 cells - 0 hour (AID 1224880)
Outline: as §2

For O=C(O)c1ccc(Cl)c(Cl)c1, the Potency [1] was “inactive”, the Potency [2] was “inactive” and the Potency [3] was “inactive”. For the same compound, the max response [4] was 2.99% (inactive), the Potency [5] was “inactive” and the Potency [6] was “inactive”. The Potency [7] was “inactive”, the Potency [8] was “inactive” and the Potency [9] was “inactive”. For the same compound, the Potency [10] was “inactive”.

For CC(C)c1ccc2c(c1)CC[C@H]1[C@](C)(CN)CCC[C@]21C, the Potency [1] was 19.5 µM (active), the Potency [2] was 13.8 µM (active) and the Potency [3] was 34.7 µM (active). The Potency [4] was 11 µM (active), the Potency [5] was 19.5 µM (active) and the Potency [6] was 19.5 µM (active). The Potency [7] was 11 µM (active), the Potency [8] was 13.8 µM (active) and the Potency [9] was 11 µM (active).

In the case of O=C1C=CC(=O)N1c1ccc(Cc2ccc(N3C(=O)C=CC3=O)cc2)cc1, the Potency [1] is reported as 11 µM (active), the Potency [2] is reported as 17.4 µM (active) and the Potency [3] is reported as 12.3 µM (active). For the same compound, the Potency [4] was 12.3 µM (active), the Potency [5] was 38.9 µM (active) and the Potency [6] was 13.8 µM (active). For the same compound, the Potency [7] was 12.3 µM (active), the Potency [8] was 11 µM (active) and the Potency [9] was 7.76 µM (active).

With Cc1onc(-c2c(Cl)cccc2Cl)c1C(=O)N[C@@H]1C(=O)N2[C@@H]1SC(C)(C)[C@@H]2C(=O)O the Potency [1] was “inactive”, the Potency [2] was “inactive” and the Potency [3] was “inactive”. The max response [4] was 9.42% (inactive), the Potency [5] was “inactive” and the Potency [6] was “inactive”. The Potency [7] was “inactive”, the Potency [8] was “inactive” and the Potency [9] was “inactive”.

In the case of O=C1C=CC(=O)N1, the Potency [1] is reported as 17.8 µM (active), the Potency [2] is reported as 15.9 µM (active) and the Potency [3] is reported as 44.8 µM (active). The Potency [4] was 11.3 µM (active), the Potency [5] was 20 µM (active) and the Potency [6] was 25.2 µM (active). For the same compound, the Potency [7] was 22.5 µM (active), the Potency [8] was 20 µM (active) and the Potency [9] was 17.8 µM (active).

With OCCN1CCN(CC/C=C2/c3ccccc3Sc3ccc(C(F)(F)F)cc32)CC1 the Potency [1] was 26.8 µM (active), the Potency [2] was 19 µM (active) and the Potency [3] was 23.9 µM (active). The Potency [4] was 19 µM (active), the Potency [5] was 26.8 µM (active) and the Potency [6] was 23.9 µM (active). For the same compound, the Potency [7] was 15.1 µM (active), the Potency [8] was 16.9 µM (active) and the Potency [9] was 13.4 µM (active).

For COc1cc(/C=C/C(=O)O[C@H]2CC[C@]34C[C@]35CC[C@]3(C)[C@@H]([C@H](C)CCC=C(C)C)CC[C@@]3(C)[C@@H]5CC[C@H]4C2(C)C)ccc1O, the Potency [1] was “inactive”, the Potency [2] was “inactive” and the Potency [3] was “inactive”. For the same compound, the max response [4] was 1.32% (inactive), the Potency [5] was “inactive” and the Potency [6] was “inactive”. For the same compound, the Potency [7] was “inactive”, the Potency [8] was “inactive” and the Potency [9] was “inactive”. The Potency [10] was “inactive”.

With CCCC/C=C/CCCCO the Potency [1] was “inactive”, the Potency [2] was “inactive” and the Potency [3] was “inactive”. For the same compound, the max response [4] was 5.87% (inactive), the Potency [5] was “inactive” and the Potency [6] was “inactive”. The Potency [7] was “inactive”, the Potency [8] was “inactive” and the Potency [9] was “inactive”.

In the case of NC(=O)CC[C@@H]1NC(=O)[C@H](Cc2ccccc2)NC(=O)[C@H](Cc2ccc(O)cc2)NC(=O)CCSSC[C@@H](C(=O)N2CCC[C@H]2C(=O)N[C@@H](CCCN=C(N)N)C(=O)NCC(N)=O)NC(=O)[C@H](CC(N)=O)NC1=O, the Potency [1] is reported as “inactive”, the Potency [2] is reported as “inactive” and the Potency [3] is reported as “inactive”. For the same compound, the max response [4] was 0.946% (inactive), the Potency [5] was “inactive” and the Potency [6] was “inactive”. The Potency [7] was “inactive”, the Potency [8] was “inactive” and the Potency [9] was “inactive”. For the same compound, the Potency [10] was “inactive”.

With CN(C)[C@@H]1C(=O)C(C(N)=O)=C(O)[C@@]2(O)C(=O)C3=C(O)c4c(O)cccc4C[C@H]3C[C@@H]12 the Potency [1] was “inactive”, the Potency [2] was “inactive” and the Potency [3] was “inactive”. The max response [4] was 1.21% (inactive), the Potency [5] was “inactive” and the Potency [6] was “inactive”. The Potency [7] was “inactive”, the Potency [8] was “inactive” and the Potency [9] was “inactive”.

For CCC(C)Nc1ccc(NC(C)CC)cc1 (stereo not drawn), the Potency [1] was 12.5 µM (active), the Potency [2] was 4.45 µM (active) and the Potency [3] was 19.9 µM (active). For the same compound, the Potency [4] was 3.97 µM (active), the Potency [5] was 17.7 µM (active) and the Potency [6] was 35.3 µM (active). The Potency [7] was 17.7 µM (active), the Potency [8] was 22.3 µM (active) and the Potency [9] was 17.7 µM (active).

In the case of CC[C@H](c1ccc(O)cc1)[C@@H](CC)c1ccc(O)cc1, the Potency [1] is reported as 34.7 µM (active) and inactive, the Potency [2] is reported as “inactive” and the Potency [3] is reported as “inactive”. For the same compound, the Potency [4] was 24.5 µM (active), the Potency [5] was “inactive” and the Potency [6] was 49 µM (active). For the same compound, the Potency [7] was “inactive”, the Potency [8] was 49 µM (active) and the Potency [9] was 49 µM (active).

For CCCCCCCC[P+](CCCCCCCC)(CCCCCCCC)CCCCCCCC, the Potency [1] was 6.87 µM (active), the Potency [2] was 4.87 µM (active) and the Potency [3] was 17.3 µM (active). The Potency [4] was 0.194 µM (active), the Potency [5] was 4.87 µM (active) and the Potency [6] was 12.2 µM (active). The Potency [7] was 12.2 µM (active), the Potency [8] was 9.71 µM (active) and the Potency [9] was 10.9 µM (active).

With C[n+]1cc2c3c(ccc2c2ccc4cc5c(cc4c21)OCO5)OCO3 the Potency [1] was 0.465 µM (active), the Potency [2] was 0.585 µM (active) and the Potency [3] was 0.737 µM (active). The Potency [4] was 0.585 µM (active), the Potency [5] was 0.737 µM (active) and the Potency [6] was 0.585 µM (active). For the same compound, the Potency [7] was 0.928 µM (active), the Potency [8] was 0.522 µM (active) and the Potency [9] was 0.657 µM (active). The activity change, negative = cytotoxicity [10] was -2.48% [at 15.8 µM] (inactive).

With [Cl][Au]([Cl])[Cl] the Potency [1] was 21.9 µM (active), the Potency [2] was 4.9 µM (active) and the Potency [3] was 49 µM (active). The Potency [4] was 3.09 µM (active), the Potency [5] was 21.9 µM (active) and the Potency [6] was 21.9 µM (active). For the same compound, the Potency [7] was 9.77 µM (active), the Potency [8] was 13.8 µM (active) and the Potency [9] was 7.76 µM (active).

For O=C(O)c1cc(O)c2c(c1)C(=O)c1cccc(O)c1C2=O, the Potency [1] was “inactive”, the Potency [2] was “inactive” and the Potency [3] was “inactive”. The max response [4] was -10.8% (inactive), the Potency [5] was “inactive” and the Potency [6] was “inactive”. The Potency [7] was “inactive”, the Potency [8] was “inactive” and the Potency [9] was “inactive”.

In the case of Clc1ccc(C(Cn2ccnc2)OCc2ccc(Sc3ccccc3)cc2)c(Cl)c1 (stereo not drawn), the Potency [1] is reported as “inactive”, the Potency [2] is reported as “inactive” and the Potency [3] is reported as “inactive”. For the same compound, the max response [4] was -2.43% (inactive), the Potency [5] was “inactive” and the Potency [6] was “inactive”. The Potency [7] was “inactive”, the Potency [8] was “inactive” and the Potency [9] was “inactive”. The Potency [10] was “inactive”.

In the case of COC(=O)c1cc(Cl)ccc1OC, the Potency [1] is reported as “inactive”, the Potency [2] is reported as “inactive” and the Potency [3] is reported as “inactive”. For the same compound, the max response [4] was 6.18% (inactive), the Potency [5] was “inactive” and the Potency [6] was “inactive”. The Potency [7] was “inactive”, the Potency [8] was “inactive” and the Potency [9] was “inactive”. For the same compound, the Potency [10] was “inactive”.

For O=C(c1ccc(O)cc1O)c1ccc(O)cc1O, the Potency [1] was “inactive”, the Potency [2] was “inactive” and the Potency [3] was “inactive”. The max response [4] was -12.9% (inactive) and -13.9% (inactive), the Potency [5] was “inactive” and the Potency [6] was “inactive”. The Potency [7] was “inactive”, the Potency [8] was “inactive” and the Potency [9] was “inactive”. For the same compound, the Potency [10] was “inactive”.

From PubChem BioAssay (Tox21)
